Screening results from PubChem BioAssay.
MEX-5 binding: MEX-5 zinc finger RNA-binding disruptors – biochemical, C. elegans, fluorescence polarization, MLPCN library, primary screen | Zinc finger protein mex-5 (Caenorhabditis elegans), Q9XUB2 | MEX-5/FITC-TCR2 RNA binding; active compounds read low | activity score (negative = inhibition of binding), % at 10 µM | hit rate 0.38% among 300,000 | AID 1832, 2009;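 active = inhibition past about -25% in most replicates, and total fluorescence under double the plate's negative control median, limit read from the data; inconclusive = replicates evenly split on the limit, or fluorescence at least double controls; inactive = too little inhibition in most replicates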;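 note: 0% = DMSO and -100% = 5 µM competing unlabeled TCR2 RNA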
MCL1-BIM inh: inhibitors of MCL1 binding to BIM-BH3, primary screen, biochemical, fluorescence polarization | hit rate 0.68% among 320,000 | GST-MCL1 / FITC-Bim-BH3 fluorescence polarization | AID 2057, 2009 | Induced myeloid leukemia cell differentiation protein Mcl-1 (Homo sapiens), Q07820 | inhibition, % at 10.9 µM;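 active = inhibition above the mean inhibition of all tested compounds plus 3 SD, set per campaign, cut at about 40% in these data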;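 note: 0% = DMSO wells and 100% = unlabeled Bim-BH3 peptide control; higher means more loss of mP so more displacement of Bim peptide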
eLon inh: inhibitors of E. coli Lon protease, primary screen, biochemical, fluorescence polarization; hit rate 0.42% among 360,000; inhibition, % at 7.94 µM; AID 602123, 2011; P0A9M0; purified E. coli Lon protease; in the data active = inhibition above about 13%, passing the limit was not always enough;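 note: 0% = enzyme with probe and DMSO and 100% = no enzyme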
GLD-1 TGE inh: GLD-1/TGE RNA complex disruptors, primary screen, biochemical, fluorescence polarization; hit rate 0.44% among 320,000; Female germline-specific tumor suppressor gld-1 (Caenorhabditis elegans), Q17339; purified GLD-1 + fluorescein TGE RNA; inhibition, % at 5.96 µM; AID 2280, 2010;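 active = percent inhibition above a per-plate cutoff, the plate mean of test compounds plus 3 SD, cut at about 30% in these data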;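 note: 0% = DMSO wells with GLD-1 and probe and 100% = wells lacking GLD-1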
Target sequence (Q17339 whole entry, looked up): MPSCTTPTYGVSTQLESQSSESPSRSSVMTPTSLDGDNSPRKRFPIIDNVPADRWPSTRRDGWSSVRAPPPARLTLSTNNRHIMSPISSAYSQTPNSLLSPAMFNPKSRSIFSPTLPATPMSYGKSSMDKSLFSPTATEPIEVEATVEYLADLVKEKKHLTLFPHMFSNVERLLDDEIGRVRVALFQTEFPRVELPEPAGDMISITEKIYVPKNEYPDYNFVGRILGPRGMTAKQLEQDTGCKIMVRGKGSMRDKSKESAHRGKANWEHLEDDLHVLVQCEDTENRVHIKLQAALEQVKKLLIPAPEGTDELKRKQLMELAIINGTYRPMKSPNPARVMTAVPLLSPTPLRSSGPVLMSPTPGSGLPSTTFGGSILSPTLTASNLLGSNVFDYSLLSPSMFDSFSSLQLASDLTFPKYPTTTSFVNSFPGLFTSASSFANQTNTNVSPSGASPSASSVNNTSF
EBV gp42 inh: Epstein-Barr virus gp42 inhibitors, primary screen, biochemical, uHTS, fluorescence polarization. Glycoprotein 42 (Epstein-Barr virus (strain AG876)), Q1HVG2. Fluorescence polarization binding assay, mP read-out. inhibition, % (tested at 21.74 µM). hit rate 0.42% among 220,000. AID 1085, 2008; in the data active = inhibition above about 50%
Target sequence (Q1HVG2 whole entry, looked up): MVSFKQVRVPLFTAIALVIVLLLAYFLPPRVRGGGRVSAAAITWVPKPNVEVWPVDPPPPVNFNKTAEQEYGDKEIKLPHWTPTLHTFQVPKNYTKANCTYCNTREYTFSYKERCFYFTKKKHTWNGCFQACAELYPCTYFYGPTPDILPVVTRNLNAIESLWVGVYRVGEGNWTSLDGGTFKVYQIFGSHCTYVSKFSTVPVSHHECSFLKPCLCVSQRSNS
Bcl-xL primary: inhibitors of human Bcl-xL, primary screen, biochemical, fluorescence polarization, HTS; GST-Bcl-xL / FITC-Bim BH3 peptide fluorescence polarization; hit rate 0.7% among 320,000; inhibition, % at 10.9 µM;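 active = inhibition above the mean of all tested compounds plus 3 SD, cutoff set per campaign, cut at about 30% in these data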;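 note: 0% = DMSO wells and 100% = unlabeled Bim-BH3 peptide competitor; inhibitors lower millipolarization by displacing the labeled peptide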
* marks the source's active call; other numbers are inactive results; ? = inconclusive; · = no result shown. Rows were chosen to be rich in hits. Some 1.5% of all compounds tested hit in one or more screens of this group.

SMILES | MEX-5 binding | MCL1-BIM inh | eLon inh | GLD-1 TGE inh | EBV gp42 inh | Bcl-xL primary
COc1ccc(CN2C(=O)c3cccnc3C2Nc2cc(Cl)c(OC)cc2OC)cc1 (stereo not given) | -2.5 | 5.1 | -11.1 | 7.8 | -10.5 | 3.7
COc1ccc(OC)c(/C=C2\SC(=S)N(Cc3cccnc3)C2=O)c1 | -7.7 | -45.8 | -42.3 | -16.1 | 142.4* | -22.6
O=C(NCc1ccc(OC(F)(F)F)cc1)c1cccc2c1C(=O)c1ccc(N3CCC(Cc4ccccc4)CC3)cc1S2(=O)=O | · | · | -14.7 | 121.5* | · | ·
CCOc1ccc(/C=C/C(=O)c2ccccc2)cc1 | -7.6 | 1.0 | 0.8 | 5.2 | -10.9 | 1.3
Cc1cc(Br)cn2c(Cc3ccsc3)c(-c3cccc(Cl)c3)nc12 | · | · | -4.8 | · | · | ·
COc1ccc(C(=O)Nc2nc(-c3ccc([N+](=O)[O-])cc3)c(-c3ccccc3)s2)cc1 | -161.7* | 4.0 | -3.0 | -0.1 | · | -1.2
COc1ccccc1-c1cc(NC=O)c2ncc(-c3cccc(C(F)(F)F)c3)n2c1 | · | · | -10.9 | · | · | ·
O=C(O)c1cc(O)c2c(c1)[C@H]([C@H]1c3cc(C(=O)O)cc(O)c3C(=O)c3c(O[C@@H]4O[C@H](CO)[C@@H](O)[C@H](O)[C@H]4O)cccc31)c1cccc(OC3O[C@H](CO)[C@@H](O)[C@H](O)[C@H]3O)c1C2=O (stereo not given in full) | -97.6* | 110.2* | 2.6 | 29.1 | · | 94.1*
CCOc1cc(C2C(C(=O)N3CCCCC3)=C(C)NC3=C2C(=O)CCC3)cc(Br)c1O (stereo not given) | -4.5 | 7.5 | 7.2 | 3.4 | -9.5 | 4.6
CC(CCc1ccccc1)NC(=O)C1CCN(C(=O)c2sccc2-n2cccc2)CC1 (stereo not given) | 1.6 | -2.9 | -2.8 | 2.0 | 4.9 | 72.0*
O=C(NCc1cc(C(F)(F)F)ccc1Cl)c1cccc2c1C(=O)c1ccc(N3CCCCC3)cc1S2(=O)=O | · | · | -26.4 | 75.8* | · | ·
CSc1ccccc1NC(=O)COC(=O)c1ccc(O)cc1 | 2.4 | 7.7 | -2.2 | 0.7 | 1.5 | 2.5
C=C(C)c1cccc(C(C)(C)NC(=O)N2CCCC(C(N)=O)C2)c1 (stereo not given) | -0.8 | 1.0 | -1.8 | 7.6 | -16.9 | 8.8
Cc1nc2c(sc(=S)n2Cc2ccco2)c(=O)n1CC(=O)Nc1ccccc1 | -2.2 | 1.2 | -0.2 | 2.3 | · | -5.2
COc1cc(C(=S)N2CCCC2)cc(Cl)c1O | 0.2 | 6.7 | -5.7 | 6.1 | -10.6 | 8.7
COc1cc2[nH]c(=S)nc(NCc3ccccc3)c2cc1OC | 0.7 | -1.4 | 6.2 | -1.4 | · | 3.4
O=C(NCCc1nc2ccccc2[nH]1)/C(=C/c1ccc2c(c1)OCO2)NC(=O)c1ccc(Cl)cc1Cl | 4.3 | -1.1 | -13.4 | 0.7 | 5.9 | 1.9
CCOc1cc(/C=C/c2cccc[n+]2C)ccc1OCC(=O)Nc1ccc(C)cc1 | -42.6* | -19.5 | -6.3 | 7.3 | · | -9.9
Cc1ccccc1-n1c(=O)cc(NCC2CCCO2)[nH]c1=O (stereo not given) | -1.8 | 16.9 | -6.3 | 10.6 | -17.0 | 35.8*
CSCC(=O)N1CCCC(N2CCN(c3ccc(F)cc3)CC2)C1 (stereo not given) | 0.5 | 8.1 | -6.1 | 4.8 | · | 4.9
CC1CCN(C(=O)Cn2cnc3c(cnn3C(C)(C)C)c2=O)CC1 | 0.1 | 3.8 | 5.9 | 11.9 | -9.5 | 2.9
CCN(CC)CCCNc1cc(C)c(C#N)c2nc3ccccc3n12 | · | · | -9.2 | · | · | ·
Nc1cccc2c1C(=O)N(CCOc1ccccc1F)C2=O | -11.8 | 37.0 | 15.1 | 29.6 | · | 35.2*
c1cc(Nc2cccc3nccnc23)c2nccnc2c1 | -29.2* | -12.8 | -9.2 | -14.1 | -17.6 | -7.5
C=CCn1c(O)c(CN2CCOCC2)c(C)c(C#N)c1=O | -5.4 | 35.3 | -3.5 | 28.2 | · | 39.5*
SMILES | MEX-5 binding | MCL1-BIM inh | eLon inh | GLD-1 TGE inh | EBV gp42 inh | Bcl-xL primary
O=[N+]([O-])c1ccccc1/C=C/C=N/n1c(-c2ccc(Cl)cc2)n[nH]c1=S | 1.0 | 0.5 | -13.6 | 2.9 | 85.8* | -20.5
COCCN1CCn2c(nc3cc(NC(=O)NC4CCCCC4)ccc32)C1 | · | 34.9 | -13.7 | 5.0 | 34.9 | 32.8*
Cc1ccc2c(c1)c1c(n2CC(O)CN2CCCCCC2)CCCC1 (stereo not given) | -8.1 | 5.8 | 4.2 | -2.4 | · | 5.3
CCO[C@H]1OC(C(=O)NCc2nc3ccccc3[nH]2)=C[C@@H](C2CCCCC2)[C@@H]1CCCO | 0.0 | 8.1 | 4.0 | 4.9 | -4.4 | 3.7
COc1ccccc1C(=O)C1CCCN(C(=O)c2cccnc2SC)C1 (stereo not given) | -40.6* | -0.8 | -4.1 | 3.5 | -11.9 | -1.2
CC(=O)N(C1=C(Cl)C(=O)c2ccccc2C1=O)C1CCCCC1 | -48.2* | 30.5 | 7.6 | 13.0 | -24.0 | 15.0
CN(C)/C=N/n1cnc2ccccc2c1=O | 1.2 | 1.1 | 0.6 | -0.5 | -9.5 | 34.2*
CCOc1cccc(C2C(C(=O)c3ccco3)=C(O)C(=O)N2c2nnc(C)s2)c1 (stereo not given) | · | 34.0 | 16.1 | 50.2* | · | 43.4*
Cc1nc2sc(-c3ccccc3)cc2c(=O)n1N | -31.9* | -4.8 | -6.9 | 0.5 | -11.6 | 11.9
O=C(NNc1ccccc1)C(=O)NNS(=O)(=O)c1ccc([N+](=O)[O-])cc1 | -35.1* | 19.0 | 0.1 | 8.0 | -3.0 | 12.3
COc1ccc(NC(=O)CN2CCC(NC(=O)C3CCCCC3)CC2)c([N+](=O)[O-])c1 | -91.9* | 3.5 | -4.2 | -1.1 | -7.9 | 2.9
CC(CN1CCC(n2nccc2NC(=O)c2ccccc2Cl)CC1)c1ccccc1 (stereo not given) | -18.0 | 33.2 | 12.2 | 6.3 | · | 33.4*
Cc1noc(C)c1COc1cccc(C(=O)OCC(=O)NC(=O)c2ccc(OC(F)F)cc2)c1 | -2.7 | -11.0 | -1.2 | -1.4 | -21.6 | 1.2
COCCN(CCOC)Cc1c(O)ccc2c1O/C(=C\c1ccc(C)o1)C2=O | ? | 24.5 | -67.4 | -3.9 | · | 34.4*
COc1cc(/C=C(\C#N)c2[nH]nc(N)c2C#N)cc(OC)c1O | 2.0 | -1.1 | -112.3 | -77.8 | -54.3 | -4.4
O=C(O)c1ccc2c(c1)NC(=O)C(N1CCCC1)S2 (stereo not given) | -12.4 | 40.6* | -9.8 | 25.7 | 32.7 | 31.8*
Cc1ccc(-c2ccccc2)n1-c1ccc(C(=O)O)cc1 | -3.3 | 10.4 | -4.1 | 2.9 | 6.3 | 9.5
COCCN1CCn2c(nc3cc(NC(C)=O)ccc32)C1 | -1.5 | 13.9 | 1.4 | 2.7 | · | 17.5
CCn1nnc(-c2ccccc2NC(=O)C(F)(F)F)n1 | -0.6 | 8.4 | 2.4 | -0.3 | -23.1 | 6.3
COC(=O)Cn1c(=NC(=O)c2cccc(OC)c2)sc2cc(OC)ccc21 | -0.9 | 3.9 | 13.0 | -3.0 | 2.4 | 2.5
CSc1nc(=S)c2[nH]c(=S)[nH]c2[nH]1 | -98.8* | · | 1.2 | · | 0.2 | ·
CCN1CCc2c(C#N)c(N3CCOCC3)nc(NCCO)c2C1 | -11.2 | 39.7 | 4.5 | 26.6 | -0.3 | 44.3*
